# TDP1 cell noCPT = qHTS for Inhibitors of human tyrosyl-DNA phosphodiesterase 1 (TDP1): qHTS in cells in absence of CPT; DT40 Tdp1-/- hTDP1 cells, no CPT, ATP luminescence, 48 h; Potency, µM (top dose mostly 46.2 µM), for the others: top-dose activity change, negative = growth inhibition, actives largely listed as inhibitors; 420,000 tested, 15% active; further: potency means the concentration at half of the fitted maximal effect; nearly all actives have a fitted effect of over 55% in size
#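 No-CPT arm: Tdp1-/-;hTDP1 DT40 cells (400/well) plus compounds, incubated ≥48 hr at 37 °C. Readout CellTiter-Glo luminescence.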
# Gal4-VP16 FLuc = Gal4-VP16 reporter inhibition counter-screen; Drosophila S2 Gal4-VP16 UAS-luciferase, luminescence, 20 h; Potency, µM (series often up to 53.6 µM), without a hit: at the top dose activity, negative = inhibition, usual class: inhibitors; 310,000 tested, 3.5% active;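 further: Gal4-VP16 expression switched on by copper sulfate through the metallothionein promoter; potency means the concentration at half of the fitted maximal effect; nearly all actives have a fitted effect of over 50% in size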
# IL1B secr inh = inhibitors of inflammasome signaling (IL-1 beta secretion); THP-1 LPS/ATP IL-1B secretion, AlphaLISA, 16 h; hits give low values; activity change, % at 57.5 µM; 360,000 tested, 4.7% active; AID 743279; in the data active means activity change below about -50%; inconclusive means mostly about -30% to -49%
#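 THP-1 cells pretreated 1 hr with compounds (up to 57.5 uM final), then stimulated with LPS (250 ng/mL final) plus ATP (1.25 mM final); secreted IL-1B measured by AlphaLISA after 16 hr, decreased signal indicating inhibition.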
# RORg inh = inhibitors of mouse ROR gamma transcriptional activity | P51450 | Drosophila S2 Gal4-RORgamma UAS-luciferase reporter, 20 h | Potency, µM (doses to about 53.6 µM), for the others: top-dose activity change, negative = inhibition, actives largely listed as inhibitors | 310,000 tested, 5.4% active; further: potency means the concentration at half of the fitted maximal effect; nearly all actives have a fitted effect of over 60% in size
# Target sequence (P51450 whole entry, looked up, the tested form may be a part): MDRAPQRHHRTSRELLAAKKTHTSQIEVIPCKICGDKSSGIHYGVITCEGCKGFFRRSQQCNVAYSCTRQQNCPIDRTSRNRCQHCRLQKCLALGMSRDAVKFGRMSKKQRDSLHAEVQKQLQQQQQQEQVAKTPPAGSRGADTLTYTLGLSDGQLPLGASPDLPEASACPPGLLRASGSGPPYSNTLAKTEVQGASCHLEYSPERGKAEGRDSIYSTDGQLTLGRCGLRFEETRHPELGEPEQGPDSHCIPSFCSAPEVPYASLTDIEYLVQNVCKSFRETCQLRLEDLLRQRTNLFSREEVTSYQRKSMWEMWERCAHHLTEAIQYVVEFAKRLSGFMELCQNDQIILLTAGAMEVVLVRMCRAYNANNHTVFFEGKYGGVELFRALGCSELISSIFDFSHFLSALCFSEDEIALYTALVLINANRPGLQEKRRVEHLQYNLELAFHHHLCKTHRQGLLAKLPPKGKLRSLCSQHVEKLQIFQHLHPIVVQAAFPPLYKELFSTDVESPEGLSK
#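 Drosophila S2 cells stably expressing Gal4-DBD/mouse RORγ fusion under metallothionein promoter plus UAS-luciferase; compound 1 h, then 700 uM CuSO4 induction for 20 h at ambient temperature; inhibition read as reduced luminescence.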
# DT40 TDP1 CPT = growth inhibition of DT40 Tdp1-/-;hTDP1 cells with camptothecin (screen for TDP1 inhibitors); chicken DT40 Tdp1-/-;hTDP1 cells + 20 nM CPT, ATP luminescence, 48 h; Potency, µM (highest dose often 46.2 µM), inactives show top-dose activity change, negative = growth inhibition, actives largely listed as inhibitors; 420,000 tested, 12% active; further: potency means the concentration at half of the fitted maximal effect; nearly all actives have a fitted effect of over 55% in size
#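 Chicken DT40 Tdp1-/- cells complemented with human TDP1, 400 cells/well, exposed to compounds plus 20 nM camptothecin for at least 48 h at 37 C; viability read as ATP content by CellTiter-Glo luminescence.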
# ELG1 DNA repair = inhibitors of ELG1-dependent DNA repair in HEK293T cells | HEK293T ELG1-luciferase reporter, luminescence, 16 h; DNA damage induced by 5-fluorouridine | Potency, µM (series often up to 46.1 µM), inactives show at the top dose activity change, negative = inhibition, most hits filed as inhibitors | 330,000 tested, 2.3% active; further: potency means the concentration at half of the fitted maximal effect; nearly all actives have a fitted effect of over 55% in size
#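 Quantitative HTS, concentration-response format. 2,000 cells/well co-treated with 5-fluorouridine and compound, 16 hr in 5% CO2 at 37 °C; ONE-Glo luminescence read after 30 min.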
# * marks the source's active call; other numbers are inactive results; ? = inconclusive; . = not tested or not shown; [ ] = dose if it differs, or a comment. Hits are enriched below; roughly 21% of the tested compounds scored in any of these assays. Unless noted, the call rests on the fitted dose curve; in most records, active means well fitted curve in the direction sought with a large enough effect; inconclusive means small, poorly fitted or top-dose-only effect, or another doubt; inactive means no such curve, though single readings can be large; an effect the other way counts as inactive or inconclusive. On the % scale 0 is the no-effect control and ±100 the full control effect.
SMILES,TDP1 cell noCPT,Gal4-VP16 FLuc,IL1B secr inh,RORg inh,DT40 TDP1 CPT,ELG1 DNA repair
Cc1cccc(C)c1OC(=O)c1ccccc1,-3%,.,-8,.,-5%,.
COc1ccc(NC(=O)C2CCCN2S(=O)(=O)c2cccc3cccnc23)c(OC)c1 (stereo not drawn),?,-2%,42,-25%,?,?
FC(F)(F)c1cc(NC(=S)NC23CC4CC(CC(C4)C2)C3)cc(C(F)(F)F)c1,.,?,.,-18%,.,.
COC(=O)C1=C(C)NC(C)=C(C(=O)OC)C1c1ccc(-c2cc(Cl)ccc2Cl)o1,-25%,-15%,-68*,-9%,2%,12%
CNCc1c(OCc2ccccc2)ccc2ccccc12,?,-3%,-86*,24%,?,-26%
CCn1c(=O)cc(SCC(=O)NCc2ccc(Cl)cc2)c2ccccc21,21µM*,.,.,.,10µM*,.
C[C@@H](c1ccccc1)N1C[C@H]2CCCN2c2cc(Br)ccc2S1(=O)=O,?,.,0,.,18µM*,?
CCOc1ccc2nc(NS(=O)(=O)c3ccc(NC(C)=O)cc3)sc2c1,-17%,3%,18,?,-5%,0%
O=C(c1cccs1)N1N=C(c2ccccc2)CC1c1ccccc1O (stereo not drawn),?,-18%,-79*,-23%,-3%,6%
CCOC(=O)c1ccccc1NS(=O)(=O)c1c(-c2ccc(C)cc2)csc1C(=O)OC,5.8µM*,.,.,.,6.5µM*,.
O=C(CN1C(=O)c2ccccc2S1(=O)=O)c1ccc(OC(F)F)cc1,-13%,10µM*,-8,13µM*,-6%,12µM*
N/C(=N\c1nc2ccccc2o1)NC(=O)c1ccccc1NC(=O)c1ccccc1,3.7µM*,?,6,-82%,5.2µM*,?
CC(C)(C)CN1C(N)=NC[C@H]1Cc1ccc(O)cc1,?,?,12,-16%,?,0%
Cc1ccc(NC(=O)c2ccc(NCCN)c([N+](=O)[O-])c2)cc1Cl,21µM*,-8%,-16,-12%,?,?
Cc1ccc(-n2nc3c(c2NC(=O)C(C)C)CS(=O)(=O)C3)cc1,3%,-16%,19,-26%,4%,6%
CC(C)(C)C(=O)NC1CC(=O)N(c2ccc3c(c2)OCCO3)C1 (stereo not drawn),13%,.,.,.,-1%,.
Cc1ccc(C(=O)N2CCC(N3CCN(Cc4ccc(F)cc4)C(=O)C3=O)CC2)cc1,-10%,.,.,.,-4%,.
COc1cc(/C=C2\CCC(C3CCCC3)C2=O)cc(OC)c1OC (stereo not drawn),16µM*,2%,19,33%,?,?
Cc1cccc(NC(=O)N2CCc3c(sc4c3CCCC4)C2c2ccc(F)cc2)c1 (stereo not drawn),16µM*,.,.,.,?,.
O=C(CCCSc1nnc(Nc2ccccc2F)s1)N1CCOCC1,?,-22%,-20,9%,-5%,?
O=C(/C=C\c1ccccc1)NC1CC(=O)N(c2ccccc2)C1 (stereo not drawn),-7%,.,.,.,-16%,.
Cc1cc(CN2CCC(n3nccc3NC(=O)c3ccccc3C)CC2)n[nH]1,0%,12%,0,-3%,-2%,-9%
COc1ccc(OC)c(NS(=O)(=O)c2c(C(=O)N3CCCCCC3)c(C)n(C)c2C)c1,9%,7%,-7,-11%,4%,3%
CCN(CC)S(=O)(=O)c1ccc(Cl)c(C(=O)Nc2ccc(Cl)cc2[N+](=O)[O-])c1,4.6µM*,?,?,?,5.8µM*,?
Cc1nn(CC(=O)OCC(=O)c2ccccc2)c(C)c1[N+](=O)[O-],-2%,.,14,.,-20%,14%
SMILES,TDP1 cell noCPT,Gal4-VP16 FLuc,IL1B secr inh,RORg inh,DT40 TDP1 CPT,ELG1 DNA repair
O=[N+]([O-])c1ccccc1/C=C/C=N/n1c(-c2ccccc2F)n[nH]c1=S,-17%,-3%,7,14µM*,16%,0%
CC[C@@H]1CCCCc2ccccc2[C@H](C(=O)C[C@@H](O)CC(C)=O)OC1=O,-2%,.,9,.,21µM*,?
COc1cccc(CNc2nc3cc(-c4cccc(OC)c4)sc3c(=O)n2C)c1,?,.,38,.,?,.
COc1ccc(-c2c(C#Cc3ccsc3)c3cc(-c4ccc5cc[nH]c5c4)ccc3n2C)cc1,21µM*,.,11,.,?,?
O=C(NC1(C(F)(F)F)NC(=O)N(CCc2ccccc2)C1=O)c1ccccc1F (stereo not drawn),-7%,.,.,.,-23%,.
CC1=C(C(=O)OCC2CCCCC2)C(c2ccc(Cl)cc2Cl)CC(=O)N1 (stereo not drawn),21µM*,.,.,.,?,.
Cc1cc(=O)[nH]c(N/N=C/C=C/c2ccccc2)n1,1%,-20%,-10,13µM*,4%,2%
CCCN(Cc1cccs1)C(=O)Nc1cc(C)cc(C)c1,?,.,.,.,26µM*,.
CC(Sc1nc(-c2ccccc2)cc(C(F)(F)F)n1)C(=O)N1CCCC1 (stereo not drawn),-22%,-13%,-3,-26%,?,7%
COc1ccccc1N(C(C)=O)C1=C(Cl)C(=O)c2ccccc2C1=O,0.73µM*,.,?,.,0.52µM*,.
CCC(=O)NCCc1nc2cc(NC(=O)c3cccc([N+](=O)[O-])c3)ccc2n1C,-4%,-2%,15,-7%,1%,?
CCC(C)n1c(OC)nc2c1c(=O)n(C)c(=O)n2C (stereo not drawn),?,-6%,12,42%,23µM*,-7%
CCCCc1nc2cc(C(=O)N3CCCC(OCCC)C3)ccc2o1 (stereo not drawn),-27%,18%,42,16%,?,?
Cc1ccc(NC(=O)c2nc(S(=O)(=O)Cc3ccccc3C)ncc2Cl)cc1C,1.6µM*,5µM*,-100*,?,1.5µM*,?
Cn1cccc1/C=N/n1c(-c2ccc(Cl)cc2Cl)n[nH]c1=S,?,?,4,2.8µM*,-4%,11%
CCOC(=O)COc1ccc(CC)cc1C(=O)c1ccn2nc(-c3ccc(Cl)cc3)cc2n1,21µM*,.,.,.,21µM*,.
COc1ccc(/C=C(/NC(=O)c2ccccc2)c2nc3ccc(Cl)cc3[nH]2)cc1OC,21µM*,-19%,-8,?,-95%,?

# High-throughput results: PubChem BioAssay, National Center for Advancing Translational Sciences (NCATS)
